In PubChem BioAssay (NCI):
The panel holds about 83,000 compounds, 20% with a hit somewhere; the sample as a whole holds those more often.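 For each line, cells grew in 96-well plates with the test compound present at a single concentration for 48 hours.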 Activity calls are given as the source filed them. The calls were made as follows: active = growth percent below 10; inactive = the rest.

Columns and labels:
Test in all cases: NCI-60 one-dose screen, 48 h (100 = growth as untreated, 0 = no growth, -100 = all killed)
Conditions in all cases: 10 µM unless noted
SR leukemia = tested on: SR leukemia
RPMI-8226 leukemia = tested on: RPMI-8226 leukemia
OVCAR-8 ovarian = tested on: OVCAR-8 ovarian
OVCAR-4 ovarian = tested on: OVCAR-4 ovarian
SK-OV-3 ovarian = tested on: SK-OV-3 ovarian
IGROV1 ovarian = tested on: IGROV1 ovarian
OVCAR-3 ovarian = tested on: OVCAR-3 ovarian
HS 578T breast = tested on: HS 578T breast
NCI/ADR-RES ovarian = tested on: NCI/ADR-RES ovarian
OVCAR-5 ovarian = tested on: OVCAR-5 ovarian

Measured: growth

COc1ccc2c(c1)c(-c1noc(C(=O)c3cn(C)c4ccc(Br)cc34)n1)cn2C
inactive: SR leukemia 80.5% | RPMI-8226 leukemia 95.4% | OVCAR-8 ovarian 96.1% | OVCAR-4 ovarian 108% | SK-OV-3 ovarian 99.5% | IGROV1 ovarian 89.2% | OVCAR-3 ovarian 111% | HS 578T breast 94.6% | NCI/ADR-RES ovarian 102%

C#Cc1cccc(Nc2ncnc3ccc(-c4cncc(NS(C)(=O)=O)c4)cc23)c1
inactive: RPMI-8226 leukemia 26.3% | OVCAR-8 ovarian 37.1% | OVCAR-4 ovarian 52.1% | NCI/ADR-RES ovarian 78.3%
active: SR leukemia 7.86% | SK-OV-3 ovarian 0.85% | IGROV1 ovarian -12.4% | OVCAR-3 ovarian 7.33% | HS 578T breast 6.13%

CCCCNC(=O)Oc1ccc(/C(=C(/CC)Cc2ccccc2)c2ccc(OCCN3CCCCCC3)cc2)cc1
active: SR leukemia -24.6% | RPMI-8226 leukemia -27.6%
inactive: OVCAR-8 ovarian 14% | OVCAR-4 ovarian 32.9% | SK-OV-3 ovarian 82.7% | IGROV1 ovarian 42.3% | OVCAR-3 ovarian 72.2% | HS 578T breast 56.6% | NCI/ADR-RES ovarian 53.8%

CCN(CC)C(=S)SC(SC(=S)N(CC)CC)C(=O)c1nnn(-c2ccc([N+](=O)[O-])cc2)c1C
inactive: SR leukemia 55.3% | RPMI-8226 leukemia 90.8% | OVCAR-8 ovarian 101% | OVCAR-4 ovarian 104% | SK-OV-3 ovarian 112% | IGROV1 ovarian 71.2% | OVCAR-3 ovarian 98.4% | HS 578T breast 113% | NCI/ADR-RES ovarian 99.8%

OCc1cccc(-c2ccc3ncc(-c4nc(NC5CC5)ncc4F)n3c2)c1
active: SR leukemia -13.5% | OVCAR-8 ovarian -2.83% | OVCAR-5 ovarian -9.98% | OVCAR-4 ovarian -1.5% | IGROV1 ovarian -13.3% | OVCAR-3 ovarian -1.89% | HS 578T breast -29.8% | NCI/ADR-RES ovarian -3.01%
inactive: SK-OV-3 ovarian 14%
